From PubChem BioAssay (EPA / NIEHS)
Where “and” joins values, the source holds several entries; their conditions need not be identical. Identical values can stand only once. Some compounds were tested as several samples or in several runs, with calls that do not always agree. Calls of active or inactive are those of the source. The calls were made as follows: active = hit-call score of the fitted dose curve at least 0.9, where 1 is the maximum; inactive = score below 0.9.

assay: CCTE_Shafer_MEA_dev_per_burst_interspike_interval: CCTE's Neural Network Formation Assay for Burst Interspike Interval, Shafer Lab (AID 2284044);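 also: mean spike spacing inside bursts as AUC over recordings on days 5 7 9 12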;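 as to AC50: potency for a decrease of within-burst interspike interval below DMSO level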
Description: CCTE_Shafer_MEA_dev assay is conducted using Axion Biosystems 48 well microelectrode array (MEA) plates and Maestro recording system. Each well of the MEA plate contains a grid of 16 microelectrodes embedded in the culture surface. Electrically active cells, such as neurons, can be cultured over the electrodes, and electrical activity in these cells can be recorded extracellularly. The spontaneous firing of neurons is captured from each electrode on a microsecond timescale providing both temporally and spatially precise data. […] The CCTE_Shafer_MEA_dev assay uses primary cultures of rat cortical neurons. Recordings are made on days post-plating 5, 7, 9 and 12. As these cultures mature over time, neural networks develop functional activity and form cohesive networks in which electrical activity can be highly coordinated. CCTE_Shafer_MEA_dev_per_burst_interspike_interval is 1 of 19 assay components of the CCTE_Shafer_MEA_dev assay. It measures the average time interval between spikes (action potential firings) within a single-electrode burst (temporally-clustered group of spikes) during a recording in a microelectrode array (MEA) using Axion Biosystems Maestro 768 channel amplifier with the AxIS adaptive spike detector. The mean inter-spike interval within bursts is averaged across the actively bursting electrodes to report a well-mean value. To collapse across multiple recordings made on days post-plating 5, 7, 9 and 12, the trapezoidal area-under-the-curve of the component is calculated.Data from the assay component CCTE_Shafer_MEA_dev_per_burst_interspike_interval was analyzed into 1 assay endpoint. This assay endpoint, CCTE_Shafer_MEA_dev_per_burst_interspike_interval, was analyzed in the negative analysis fitting direction relative to DMSO as the negative control and baseline of activity. Using a type of functional reporter, gain or loss-of-signal activity can be used to understand electrical activity.
On the day prior to culture, each well was coated thoroughly with 150 uL of 0.05% polyethyleneimine (PEI, Sigma Cat P3143) in 50 mM HEPES (Sigma Cat H7523) at a pH of 8. The plate was incubated at 37C for one hour. PEI was rinsed out with 500 uL of sterile water three times. Plates were stored at 4C until the day of culture. This culture was plated at a seeding density of 1.5 x 10^5 cells/well on a 48-well MEA plate, prepared as described above. Cells were administered via a 25 uL media/laminin ([…]; Sigma Cat L2020-1MG) drop directly onto the microelectrode array, as adding the cells with the laminin results in better attachment than pre-coating with laminin. After 2 hours, an additional 475 uL of cortical media was added and the cells returned to the incubator. Exposure starts at day 0 of plating and is continued over twelve days of network development until the experiment is terminated. Cells are fed with fresh medium on DIV 5 and 9, following the recordings on those days. The entire volume of media in the well is exchanged and any vehicle or compound treatment is renewed. Complete details are found in OP-NHEERL/ISTD/SBB/TJS/2015-03-r0 (available on request, email shafer.tim@epa.gov). Measurement of the electrical activity is non-invasive, and recordings can be made from the same plate over multiple different days of the culture. In cortical neurons, this allows for the measurement of extracellular action potentials over the period during which networks form in the MEA plate.

Which AC50 does the source give for `O=C1C2CC=CCC2C(=O)N1SC(Cl)(Cl)Cl` (stereo unspecified) here?
Its AC50 is 16.2 µM (active).

What about the outcome of the same compound?
The outcome was “inactive”.

Which outcome does the source give for `CC(C)(C)C(=O)C(Oc1ccc(Cl)cc1)n1cncn1` (stereo unspecified) here?
Its outcome is “inactive”.

For `CC1(C)C(C=C(Cl)Cl)C1C(=O)OC(C#N)c1cccc(Oc2ccccc2)c1` (stereo unspecified), which outcome is on record?
The outcome was “inactive”.

With `CNC(=O)Oc1cccc2ccccc12` as the compound, how does the outcome read?
Its outcome is “inactive”.

Which outcome does the source give for `CCNC(=O)NC(=O)C(C#N)=NOC` here?
Its outcome is “inactive”.

With `CC1(C)C(C(=O)OC(C#N)c2cccc(Oc3ccccc3)c2)C1(C)C` (stereo unspecified) as the compound, how does the AC50 read?
The AC50 was 18.5 µM (active).

With `COP(=S)(OC)SCn1nnc2ccccc2c1=O` as the compound, how does the outcome read?
Its outcome is “inactive”.

Which outcome does the source give for `O=C(Nc1ccccc1-c1ccc(Cl)cc1)c1cccnc1Cl` here?
Its outcome is “inactive”.

What about the AC50 of the same compound?
Its AC50 is 5.35 µM (active).

For `CS(=O)(=O)c1ccc(C(=O)C2C(=O)CCCC2=O)c([N+](=O)[O-])c1`, which outcome is on record?
The outcome was “inactive”.

With `CCN(CC)c1nc(C)cc(OP(=S)(OC)OC)n1` as the compound, how does the outcome read?
The outcome was “inactive”.

For `CO/N=C(/C1=NOCCO1)c1ccccc1Oc1ncnc(Oc2ccccc2Cl)c1F`, which AC50 is on record?
Its AC50 is 2.28 µM (active) and 518 nM (active).

For `C=C(C)CN(CC)c1c([N+](=O)[O-])cc(C(F)(F)F)cc1[N+](=O)[O-]`, which AC50 is on record?
The AC50 was 22.1 µM (active).

With `CCSC(=O)N1CCCCCC1` as the compound, how does the outcome read?
Its outcome is “inactive”.

Which outcome does the source give for `CCOC(=O)C(C)OC(=O)c1cc(Oc2ccc(C(F)(F)F)cc2Cl)ccc1[N+](=O)[O-]` (stereo unspecified) here?
Its outcome is “inactive”.

With `CC(C)=CC1C(C(=O)OCc2coc(Cc3ccccc3)c2)C1(C)C` (stereo unspecified) as the compound, how does the outcome read?
Its outcome is “inactive”.

Which outcome does the source give for `CCOP(=O)(OCC)Oc1nc(Cl)c(Cl)cc1Cl` here?
Its outcome is “inactive”.

Which outcome does the source give for `COP(=O)(OC)O/C(C)=C/C(=O)N(C)C` here?
Its outcome is “inactive”.

For `CS(=O)(=O)c1cc(C(F)(F)F)ccc1C(=O)c1cnoc1C1CC1`, which outcome is on record?
Its outcome is “inactive”.

With `N#CN=C1SCCN1Cc1ccc(Cl)nc1` as the compound, how does the outcome read?
The outcome was “inactive”.

With `CCCN(CC)CC1COC2(CCC(C(C)(C)C)CC2)O1` (stereo unspecified) as the compound, how does the AC50 read?
The AC50 was 0.234 µM (active).

With `COC(=O)N(C(=O)N1CO[C@@]2(C(=O)OC)Cc3cc(Cl)ccc3C2=N1)c1ccc(OC(F)(F)F)cc1` as the compound, how does the outcome read?
The outcome was “inactive”.

Which outcome does the source give for `CN/C(=N\[N+](=O)[O-])NCc1cnc(Cl)s1` here?
The outcome was “inactive”.

Which outcome does the source give for `COP(=S)(OC)Oc1ccc([N+](=O)[O-])c(C)c1` here?
The outcome was “inactive”.

Which AC50 does the source give for `Cc1c(COC(=O)[C@@H]2[C@H](/C=C(\Cl)C(F)(F)F)C2(C)C)cccc1-c1ccccc1` here?
The AC50 was 3.23 µM (active) and 3.43 µM (active).
